Data: PubChem BioAssay (NCATS)
Values joined by “and” are separate entries in the source; they are usually repeats but may differ in a detail not shown here. Equal values may be shown once. Inconclusive results are not listed. Values without a mark were called inactive. Active and inactive are the calls of the source. Calls follow the shape of the dose curve; as a rule, active = well fitted inhibition curve with a large enough effect; inconclusive = small, poorly fitted or top-dose-only effect; inactive = no such curve, though single readings can be large or run the other way.

target: N-terminal Xaa-Pro-Lys N-methyltransferase 1 (Homo sapiens) (UniProt Q9BV86); assay: qHTS Assay for Inhibitors of N-terminal methyltransferase 1 (NTMT1): LOPAC validation of the NTMT1 SAHH-coupled ThioGlo3 Assay (AID 1347143); conditions: recombinant NTMT1, SAHH-coupled ThioGlo3 fluorescence; series mostly up to 114 µM; activity change, negative = inhibition: at the top concentration;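 also: SAH from peptide methylation measured as thiol fluorescence via SAHH coupling and ThioGlo3; nearly all actives have a fitted effect of over 70% in size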
Sequence (Q9BV86 whole entry, looked up): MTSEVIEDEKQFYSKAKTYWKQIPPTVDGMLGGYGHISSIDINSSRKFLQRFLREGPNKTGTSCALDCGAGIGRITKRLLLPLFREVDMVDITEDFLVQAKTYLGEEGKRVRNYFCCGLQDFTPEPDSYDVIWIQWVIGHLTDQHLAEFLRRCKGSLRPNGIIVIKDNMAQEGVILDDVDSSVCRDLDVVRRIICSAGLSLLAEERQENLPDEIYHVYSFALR
Source text: Assay Submitter (PI): Rong Huang Ph.D, Purdue University, West Lafayette, IN 47907 The N-terminal methytransferase 1 is the first methyltransferase that methylates protein alpha-N-amines and plays an important role in regulating cell mitosis, chromatin interactions and DNA repair. It is observed to be over-expressed in various cancer patient tissues like malignant melanoma and colorectal cancer tissues. Knockdown of NTMT1 in cancer cells causes cell mitotic defects and enhances sensitivity to DNA damaging chemotherapeutics. […] These critical cellular processes in which NTMT1 is implicated, coupled with emerging links to cellular dysfunction, strengthen the inference that NTMT1 is a compelling novel anticancer target. Progress have been made in understanding the molecular properties of NTMT1 and the biological consequences of protein alpha-N-terminal methylation, but there are no specific small molecule probes available for NTMT1 to fully characterize its MTase activity. To address this unmet need, a panel of assay is created and established to enable quantitative high-throughput screening (qHTS) for novel, potent, and selective small molecule NTMT1 inhibitors. Two orthogonal qHTS that use different reagents (ThioGlo vs. MTaseGlo) are developed for primary robotic screening against the NCATS chemical library of more than 400,000 small molecules. Identified inhibitors are reacquired, validated, and further characterized. […] A pilot screen against the LOPAC library of 1280 compounds is carried out to assess performance of the optimized qHTS in 1536-well plate format. Early Translation Branch (ETB) National Center for Advancing Translational Sciences (NCATS) National Institute of Health (NIH)
Materials: NTMT1 enzyme, substrate SPKRIA, control peptide RCC1-6 is provided by the Huang laboratory. ThioGlo3 Assay: In brief, 125nM NTMT1 enzyme was dispensed into a 1536-well assay plate with Aurora Discovery BioRAPTR Flying Reagent Dispenser (FRD, Beckton-Dickenson). Compounds (at various concentration) or 1uM RCC1-6 (SPKRIA) control were transferred to the assay plate using the Kalypsys 1536-pintool apparatus. After 1 min of room temperature incubation, 1uL of substrate (100uM SAM, 10uM SAHH, 15uM ThioGlo3) was added to the wells bringing the final assay volume to 4uL. Initial (background) fluorescence readout (EX: 340nm, EM: 450nm) was then detected using the PerkinElmer ViewLux microplate imager and a final fluorescence readout was taken after 30 min of room temperature incubation. The data was normalized to the background fluorescence.
% is scaled to controls: 0 for no effect and ±100 for the full control effect; potency is read from the fitted curve at half-maximal effect.

Row | SMILES | Potency | activity change, negative = inhibition
1 | CC[N+](CC)(CC)CCOc1ccc(/C=C/c2ccccc2)cc1 | 39.8 µM (active) | –
2 | CCN(CC)CCOC(=O)C1(C2CCCCC2)CCCCC1 | – | -21.6%
3 | OCc1cc(C(O)CNCCCCCCOCCCCc2ccccc2)ccc1O (stereo not given) | 56.2 µM (active) | –
4 | C[C@H](NC(CCc1ccccc1)C(=O)O)C(=O)N1CCC[C@H]1C(=O)O (stereo not given in full) | – | -17.5%
5 | NC(=O)c1ncn([C@@H]2O[C@H](CO)[C@@H](O)[C@H]2O)n1 | – | -5.53%
6 | N=c1c[n+](N2CCOCC2)[n-]o1 | 44.7 µM (active) and 50.1 µM (active) | –
7 | CN(C)CC[C@@H](c1ccc(Cl)cc1)c1ccccn1 | – | -13.8%
8 | CC(C)C(=O)c1c(C(C)C)nn2ccccc12 | – | -21.8%
9 | CC(CN1c2ccccc2Sc2ccccc21)N(C)C (stereo not given) | 50.1 µM (active) | –
10 | CC(=O)OCC(=O)[C@@]1(O)CC[C@H]2[C@@H]3CCC4=CC(=O)CC[C@]4(C)[C@H]3C(=O)C[C@@]21C | – | -13.3%
11 | COC(=O)C1=C(C)NC(C)=C(C(=O)OC)C1c1ccccc1[N+](=O)[O-] | 12.6 µM (active) | –
12 | CC1=C(CC(=O)O)c2cc(F)ccc2/C1=C\c1ccc(S(C)(=O)=O)cc1 | – | -25%
13 | Cc1cc(N)c2ccccc2[n+]1CCCCCCCCCC[n+]1c(C)cc(N)c2ccccc21 | 39.8 µM (active) | –
14 | CC(C)c1c(C(=O)Nc2ccccc2)c(-c2ccccc2)c(-c2ccc(F)cc2)n1CC[C@@H](O)C[C@@H](O)CC(=O)O | – | -8.23%
15 | CSc1ccc2c(c1)N(CCC1CCCCN1C)c1ccccc1S2 (stereo not given) | 44.7 µM (active) | –
16 | CCN(CC)CCCC(C)Nc1c2ccc(Cl)cc2nc2ccc(OC)cc12 (stereo not given) | 39.8 µM (active) | –
17 | COc1ccc(Cl)cc1C(=O)NCCc1ccc(S(=O)(=O)NC(=O)NC2CCCCC2)cc1 | – | -5.29%
18 | COCCOC(=O)C1=C(C)NC(C)=C(C(=O)OC/C=C/c2ccccc2)C1c1cccc([N+](=O)[O-])c1 (stereo not given) | – | -8.2%
19 | CC(C(O)c1ccc(O)cc1)N1CCC(Cc2ccccc2)CC1 (stereo not given) | – | -17.3%
20 | CCN(CC)CCNC(=O)c1cc(Cl)c(N)cc1OC | – | -24%

Row | SMILES | Potency | activity change, negative = inhibition
21 | C[C@]12CC[C@@H]3c4ccc(O)cc4CC[C@H]3[C@@H]1CCC2=O | – | -18.3%
22 | CCCn1cnc2c1c(=O)n(CCCCC(C)=O)c(=O)n2C | – | -10.9%
23 | CNCC(O)c1ccc(O)c(O)c1 (stereo not given) | – | -9.95%
24 | NC(N)=NCCC[C@H](N)C(=O)O | – | -5.83%
25 | C=Cc1c(C)c2cc3[nH]c(cc4nc(cc5nc(cc1[nH]2)C(C)=C5CCC(=O)O)C(CCC(=O)O)=C4C)c(C)c3C=C | 39.8 µM (active) | –
26 | C[C@](N)(Cc1ccc(O)cc1)C(=O)O | – | -13.7%
27 | CC(C)(C(=O)O)c1ccc(C(O)CCCN2CCC(C(O)(c3ccccc3)c3ccccc3)CC2)cc1 (stereo not given) | – | -11.8%
28 | CC(CN(C)C)CN1c2ccccc2CCc2ccccc21 (stereo not given) | – | -25.1%
29 | Cc1c(O)cccc1C(=O)N[C@@H](CSc1ccccc1)[C@H](O)CN1C[C@H]2CCCC[C@H]2C[C@H]1C(=O)NC(C)(C)C | – | -4.13%
30 | Nc1cc(=O)[nH]c(N)n1 | – | -20.9%
31 | CN(C)CCOC(C)(c1ccccc1)c1ccccn1 (stereo not given) | – | -16.6%
32 | O=C1NC(=O)[C@@]2(CCOc3ccc(F)cc32)N1 | – | -9.82%
33 | CNCCCC1c2ccccc2C=Cc2ccccc21 | 56.2 µM (active) | –
34 | CC[C@H]1CN2CCc3cc(OC)c(OC)cc3[C@@H]2C[C@@H]1C[C@H]1NCCc2cc(OC)c(OC)cc21 | – | -18.1%
35 | CC(C)(C)c1onc(OCP(=O)(O)O)c1CC(N)C(=O)O (stereo not given) | inactive | –
36 | CCN(CC)C(C)CN1c2ccccc2Sc2ccccc21 (stereo not given) | 25.1 µM (active) | –
37 | CN(C)CCC=C1c2ccccc2CCc2ccccc21 | – | -20.9%
38 | NC1[C@H]2CN(c3nc4c(cc3F)c(=O)c(C(=O)O)cn4-c3ccc(F)cc3F)C[C@@H]12 (stereo not given in full) | 50.1 µM (active) | –
39 | CCCCc1ncc(/C=C(\Cc2cccs2)C(=O)O)n1Cc1ccc(C(=O)O)cc1 | – | -29.3%
40 | CNCCC(Oc1ccc(C(F)(F)F)cc1)c1ccccc1 (stereo not given) | – | -21.2%
